# ATXN viability – viability counter-screen for ATXN expression inhibitors; S2 cells (HEK-293 line with an ATXN2-luciferase reporter) viability, CellTiter-Fluor protease fluorescence, 24 h; Potency, µM (doses to about 56.7 µM), usual class: cytotoxic; actives 0.49% (n = 400,000); AID 651635; note: nearly all actives have a fitted effect of over 40% in size
# HepG2 viability – kills HepG2 cells in TGF-b inhibitor counter-screen | HepG2 CAGA-GFP viability, ATP luminescence, 18 h | Potency, µM (top dose mostly 46.1 µM), without a hit: at the top dose activity change, negative = cytotoxicity, actives largely listed as cytotoxic | actives 0.76% (n = 410,000) | AID 588856
#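 HepG2 CAGA-GFP cells (1000/well, DMEM with 1% FBS) received compound, then TGF-beta at 500 pg/mL final, and were incubated 18 hours at 37 degrees C. Viability was read by CellTiter-Glo luminescence. Media-only wells were set as complete cell-killing and DMSO as no toxicity.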
# ATXN2 expr inh – ATXN2 expression inhibition; Potency, µM (doses to about 57 µM), for inactives: top-dose activity change, negative = inhibition, hits mostly inhibitors; AID 1745845; HEK-293 ATXN2-luciferase reporter, luminescence, 24 h; actives 0.72% (n = 360,000); note: % is set by controls: 0 for no effect and ±100 for the full control effect; nearly all actives have a fitted effect of over 55% in size
#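 ATXN2-luciferase reporter cells (luciferase flanked by upstream and downstream ATXN2 gene portions) were treated 24 h at 37 °C with compounds at up to 57 uM. SteadyGlo luminescence gave expression; GF-AFC fluorescence gave viability.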
# TGFb SMAD3 inh – blocks TGF-b signaling; AID 588855; HepG2 CAGA-GFP TGF-b/SMAD3 reporter, GFP fluorescence, 18 h; TGF-beta stimulated, 500 pg/mL final; Potency, µM (top dose mostly 46.1 µM), for inactives: at the highest dose activity, negative = inhibition, actives largely listed as inhibitors; actives 1.2% (n = 410,000); note: % is set by controls: 0 for no effect and ±100 for the full control effect; nearly all actives have a fitted effect of over 65% in size
#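 GFP signal (ex488/em500-530) from TGF-beta-stimulated HEPG2 CAGA-GFP cells, 500 pg/mL final, 18 h at 37 degrees C in DMEM plus 1% FBS, normalized to unstimulated and DMSO-stimulated controls.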
# An asterisk follows results filed as active; i = inactive; ? = inconclusive; . = no result given; ! = a repeat was not active. Shown are actives, neighbours in structure and some others; about 2.3% of the full set was active somewhere. Calls come from the whole dose curve; as a rule, active = well fitted curve in the direction sought with a large enough effect; inconclusive = small, poorly fitted or top-dose-only effect, or another doubt; inactive = no such curve, though single readings can be large; an effect the other way counts as inactive or inconclusive. Potency is the fitted concentration of half-maximal effect.
SMILES,ATXN viability,HepG2 viability,ATXN2 expr inh,TGFb SMAD3 inh
COCCNC(=O)C(c1cccs1)N(C(=O)Cn1nnc2ccccc21)c1ccccc1 (centres undefined),i,-3%,6%,-8%
C[C@H](O)[C@@H]1C(=O)N2C(C(=O)O)=C(S[C@@H]3CN[C@H](CNS(N)(=O)=O)C3)[C@@H](C)[C@@H]12,.,.,-1%,.
CC1(C2CCN(Cc3c[nH]c4ccccc34)CC2)NC(=O)N(CCN2CCOCC2)C1=O (centres undefined),i,.,.,.
CCOCN(C(=O)Cn1c(COC)nc2ccccc21)c1c(C)cccc1CC,?,-30%,1%,-22%
COc1ccccc1C(=O)Nc1ccc2c(c1)CCCN2C(=O)c1ccccc1,i,13µM*,-14%,2%
C=C(c1ccc2ccccc2n1)c1cccs1,.,-2%,.,-2%
CC(C)(C)c1ccc(C(=O)NCCOc2ccccc2F)cc1,i,-4%,13µM*,15%
O=C(N/N=C/c1c(O)ccc2ccccc12)c1ccc(CO)nc1,i,-23%,4µM*,-5%
Cc1ccc(Cn2c(SCc3ccc(C(=O)N4CCCCCC4)cc3)nc3ccncc32)cc1,?,-40%,?,10µM*
O=C(CSc1nc(=O)n(Cc2ccco2)c2c1CCC2)NCc1ccc(F)cc1,?,-22%,-13%,-28%
CC(=O)N[C@@H](C)C(=O)NCC1Cc2cccc(-c3ccccc3C(F)(F)F)c2O1 (some centres undefined),i,.,.,.
O=C(c1ccc2c3n(nc2c1)-c1ccccc1CO3)N1CCOCC1,i,7.9µM*,14%,-9%
O=C(CNC(=O)C1CCCCC1)OCC(=O)c1ccc([N+](=O)[O-])cc1,.,0%,.,2%
O=C(N/C=N/OCc1ccc(Cl)cc1Cl)NOCc1c(Cl)cccc1Cl,i,18µM*,?,-16%
COc1ccc(C2CC(O)(c3ccccc3)Oc3c(C)ccc(C(C)C)c32)cc1 (centres undefined),.,-33%,.,16µM*
C=CC[n+]1ccc(/C=C2\C=Cc3cc(C)ccc3N2CC)c2ccccc21,9.5µM*,-47%,?,2.8µM*
COc1ccc(OCCCn2c(CCNC(=O)C3CCCCC3)nc3ccccc32)cc1,.,-17%,.,10µM*
O=C(Nc1ccc2c(c1)CCCN2C(=O)c1cccs1)c1cccc(C(F)(F)F)c1,35µM*,-10%,?,-7%
CCC(=O)N1CCC1(C)C(=O)Nc1ccc2c(c1)OCO2 (centres undefined),i,-16%,9%,14µM*
Cc1ccc(Nc2nc(N)c([N+](=O)[O-])c(NCCO)n2)cc1C,i,9%,9%,?
O=C(NCCc1csc(-c2ccc(Cl)cc2)n1)c1ccco1,i,-14%,14µM*!,-18%
C=CCc1ccccc1OCCSc1nc(-c2ccccc2F)nc2cc(=O)[nH]n12,i,-24%,-20%,18µM*
O=C(CNC(=O)c1ccccc1)OCC(=O)c1cccc2ccccc12,.,-4%,.,16%
COc1cc(=O)n2c(c1C(=O)NCc1nccs1)CCN(Cc1ccccc1F)CC2,i,.,.,.
O=S(=O)(c1ccc(F)cc1)N1CCN(c2nc(-c3cccs3)nc3cc(Cl)ccc23)CC1,.,10%,.,31%
SMILES,ATXN viability,HepG2 viability,ATXN2 expr inh,TGFb SMAD3 inh
CC(=O)Nc1cc(-c2ccc(N3CCN(C)CC3)cc2)cn2c(-c3ccc(F)c(Cl)c3)cnc12,.,-99%,?,?
O=C(CSc1c2c(nc3cc(Cl)ccc13)CCCC2)NCc1ccccc1Cl,.,-28%,.,?
Cc1cc(C)cc(OCC(O)CN2CCC(CN3C(=O)c4cccc5cccc(c45)C3=O)CC2)c1 (centres undefined),.,20µM*,20µM*,?
Cc1ccccc1NC(=O)CSc1nc2ccc(NC(=O)COc3ccccc3F)cc2s1,?,-26%,18µM*,?
COc1ccc(Cc2nnc(N/N=C/c3ccc(O)cc3)[nH]c2=O)cc1OC,?,-6%,1.6µM*,?
Nc1ncnc2c1ncn2[C@@H]1O[C@H](CO)[C@@H](O)[C@H]1O,i,33%,11%,-4%
CC(=CC(=O)Nc1ccccc1C(=O)O)c1ccc2ccccc2c1,.,.,135%,.

# Screening results (PubChem)
